# Bioassay records deposited in PubChem by The Scripps Research Institute Molecular Screening Center.
# Rows were chosen to be rich in hits. Some 4.1% of all compounds tested hit in one or more screens of this group.
# hgDAF12 agonist = hgDAF-12 agonism, primary luciferase screen. HEK293 GAL4-hgDAF12 UAS-luciferase reporter, agonist luminescence; normalized to butyrate control. activation, % at 6.8 µM. 1.8% of 370,000 active. AID 687014;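 active = activation above a cutoff set at the mean of all screened compounds plus 3 SD, cut at about 10% in these data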;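 also: 0% = DMSO wells and 100% = sodium butyrate wells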
# DAX1 inh-1 = inhibitors of DAX1 repression of SF-1 activated StAR promoter. 1.1% of 370,000 active. AID 652010. inhibition, % at 6.8 µM. HEK293T StAR-luciferase reporter, SF-1/DAX-1 repression relief;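 active = inhibition above the mean over all tested compounds plus 3 SD, cut at about 3.6% in these data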;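 also: 0% = DAX-1 cells with DMSO and 100% = cells lacking DAX-1 with DMSO; higher inhibition means more luminescence from relief of DAX-1 repression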
# hcDAF-12 act = H. contortus DAF-12 activation, primary screen; HEK293 hcDAF-12 lit1-tk-luc reporter, luminescence; 0% DMSO, 100% Δ7-dafachronic acid; activation, % at 6.8 µM; 1.4% of 370,000 active; AID 652067;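 active = activation above the mean of all tested compounds plus 3 SD, cut at about 5.5% in these data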;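 also: 100% = response to 3 µM Δ7-dafachronic acid high control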
# DAX1 inh-2 = inhibits human nuclear receptor DAX1; inhibition, % at 6.75 µM; 0.99% of 340,000 active; P51843; HEK293 Gal4-DAX1 luciferase reporter, luminescence;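 active = inhibition above the mean over all tested compounds plus 3 SD, cut at about 4.2% in these data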;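 also: 0% = DAX1-transfected cells with DMSO and 100% = empty-vector control cells with DMSO; inhibition shows as a rise in luminescence from relieved DAX1 repression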
# Target sequence (P51843 207-470 limits assumed): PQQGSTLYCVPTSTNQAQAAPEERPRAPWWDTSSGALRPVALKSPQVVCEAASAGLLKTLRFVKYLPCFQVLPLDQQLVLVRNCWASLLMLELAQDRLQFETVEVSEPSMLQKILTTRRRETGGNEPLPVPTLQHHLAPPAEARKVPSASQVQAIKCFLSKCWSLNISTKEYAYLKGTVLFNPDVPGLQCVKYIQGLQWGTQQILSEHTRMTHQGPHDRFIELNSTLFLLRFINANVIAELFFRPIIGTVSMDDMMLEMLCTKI
# ssDAF-12 act = S. stercoralis DAF-12 activation, primary screen; HEK293 ssDAF-12/GRIP1 lit1-tk-luc reporter, luminescence; % of 3 µM dafachronic acid response; activation, % at 6.8 µM; 1% of 370,000 active; AID 652126;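 active = activation above the mean over all tested compounds plus 3 SD, cut at about 0.9% in these data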;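 also: 0% = DMSO-only wells and 100% = 3 µM delta7-dafachronic acid wells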
# * = called active by the depositor; . = no result shown.
SMILES,hgDAF12 agonist,DAX1 inh-1,hcDAF-12 act,DAX1 inh-2,ssDAF-12 act
COc1ccccc1OCc1nnc(SCC(=O)Nc2ccc(N3CCOCC3)cc2)n1C,7,-1,0,4.8*,-1
CC1(C(=O)NS(=O)(=O)c2ccc(Cl)s2)CCN1C(=O)C1(c2ccc(Cl)cc2)CCC1 (stereo unspecified),0,0,1,.,-1
CC1(C(=O)Nc2ccc3c(c2)OCO3)CCN1C(=O)CCc1ccc(Cl)cc1Cl (stereo unspecified),-3,0,2,.,-1
COc1ccc(C(C(=O)NCc2ccccc2)N(Cc2cccnc2)C(=O)c2snc(C(N)=O)c2N)cc1OC (stereo unspecified),-3,0,0,4.3*,-1
COc1ccc2nc(Nc3sc4c(c3C(N)=O)CCCC4)sc2c1,3,1,6.4*,1,0
O=C1NC(=O)c2c(Br)c(Br)c(Br)c(Br)c21,2,0,1,1,1.0*
N#CCC[C@H]1CC[C@]2(CCCN(S(=O)(=O)c3ccccc3)C2)O1,1,0,-1,.,0
CCCNC(=O)CCn1nc(-c2ccc(Cl)cc2)c2ccccc2c1=O,4,0,-2,5.4*,-2
Cc1nn(CCOc2ccccc2)c(=O)n1-c1c(F)cccc1F,11*,2,2,3,-1
C=CCNC(=O)CN(C(=O)c1csc2ccc(Cl)cc12)c1cccc(Br)c1,-1,0,1,.,-1
Cc1cc(OCCN2CCCC2)ccc1[N+](=O)[O-],1,0,-1,-1,1.1*
Cc1ccc(C(=O)Nc2cc3c(oc2=O)CCCC3=O)cc1,11*,2,4,3,0
CN(C)c1ccc(/C=N/NC(=O)CN2CCCCC2)cc1Br,-1,1,-2,1,1.3*
O=C(O)C(O)Cc1c[nH]c2ccccc12 (stereo unspecified),5,0,4,4.7*,0
Nc1nc2ncccc2cc1C(=O)C1=C(c2ccccc2)Cc2ccccc21,-4,-2,-1,.,-1
O=S(=O)(c1cccs1)N1CCN(Cc2nc3ccccc3s2)CC1,2,0,3,-1,0
O=C(Nc1cccc(Cc2ccccc2)c1)Nc1cccc2[nH]c([C@@H]3O[C@H](CO)[C@@H](O)[C@H](O)[C@H]3O)nc12,-4,1,-2,.,-2
O=C(CNC(=O)c1cccs1)OCC(=O)c1ccc(Cl)cc1,-1,0,-1,-1,12*
CCOc1ccc(/C=N/n2c(-c3ccccc3)n[nH]c2=S)cc1,0,0,-2,5.8*,-1
COc1ccc(-c2nc(-c3ccc(Br)cc3)no2)c(OC)c1,12*,3,4,4,1.0*
COc1cccc(-c2csc(NC(C)=O)n2)c1,11*,1,0,1,-1
O=C(C1CCCCC1C(=O)N1CCCCC1)N1CCCCC1 (stereo unspecified),3,-1,-1,1,-1
CCN(CC)S(=O)(=O)c1cc(C(=O)NC2CCCCC2)ccc1C,11*,2,3,-1,0
COC(=O)[C@]12C[C@H](CC(=O)NCc3cccc(C(F)(F)F)c3)C(=O)N(Cc3ccccc3)C1=C[C@H](C(C)(C)C)O[C@@H]2C,-1,0,-1,.,-1
O=C(COc1ccccc1)Nc1ccc(-c2nnc(-c3ccco3)o2)cc1,9,1,6.3*,0,0
SMILES,hgDAF12 agonist,DAX1 inh-1,hcDAF-12 act,DAX1 inh-2,ssDAF-12 act
Cc1cccc(C(O)c2ncc(-c3ccc(C(F)(F)F)cc3)[nH]2)c1C (stereo unspecified),5,2,0,.,-1
Clc1ccc(CONc2ncnc3nonc23)c(Cl)c1,11*,2,1,2,-1
COc1ccc(Cn2cc(CN3CC=CS3(=O)=O)nn2)cc1,4,0,-1,.,-1
O=C(N=Nc1c(O)[nH]c2ccccc12)c1ccc2c(c1)OCO2,13*,3,5,0,0
O=C(NC1=NCCS1)c1cc(-c2ccc(-c3ccccc3)cc2)nc2ccccc12,5,2,1,0,0.9*
CCOC(=O)N1CCN(C(=O)CCC(=O)N2CCOc3ccc(C)cc32)CC1,1,0,-1,0,-1
C[C@]12CCC[C@H](O1)c1c(cc3c(c1O)C(=O)c1c(O)cc(O)cc1C3=O)O2,0,1,-1,5.1*,-1
O=S1(=O)c2ccc(N3CCN(Cc4ccccc4F)CC3)cc2Oc2ccccc2CN1Cc1cn(Cc2ccccc2C(F)(F)F)nn1,2,-1,0,.,-1
CCOC(=O)C1=CCN(S(=O)(=O)c2ccccc2F)C1c1cccc(C)c1 (stereo unspecified),0,1,-2,.,-1
O=C1C(c2c(O)[nH]c3ccccc23)=Nc2ccccc21,4,0,5,1,1.3*
CC(C)c1cc(C(C)C)c(S(=O)(=O)N2CCC(C(=O)NCC3COCCO3)CC2)c(C(C)C)c1 (stereo unspecified),-1,0,-4,.,-1
CCn1nc(C(=O)OCC(=O)NCC(C)C)c2ccccc2c1=O,3,1,-1,0,-2
COc1cc2c(=O)n(CCC(=O)NCC3CCCO3)c(=O)n(CC(=O)c3ccc(Cl)cc3)c2cc1OC (stereo unspecified),-1,0,0,5.3*,-2
COC(=O)[C@@]12C[C@@H](CC(=O)N3CCOCC3)C(=O)N(Cc3cccc4ccccc34)C1=CCC(C)(C)C2,-5,0,-1,.,0
O=C(NCc1ccc(F)cc1)C(=O)NCC1OCCN1S(=O)(=O)c1cc(F)ccc1F (stereo unspecified),4,-2,-3,0,-1
COC(=O)CCN(C(=O)c1cccc(OC(C)=O)c1)c1ccccn1,0,0,0,4.5*,-1
O=C(CN1CCc2onc(-c3ccc(-n4cc(C5=CCCCC5)nn4)cc3)c2C1=O)N1CCOCC1,-1,-2,-2,.,-1
COc1cc(/C=N/NC(N)=S)ccc1OCc1ccc(C)cc1,11*,-1,2,-2,-1
CN(C)c1nc(N/N=C/c2c[nH]c3ccccc23)nc(N2CCOCC2)n1,-1,0,3,3,1.2*
Brc1ccc(-c2nc3ccc(Br)cn3c2Cc2ccccc2)cc1,12*,-3,0,.,-1
COc1ccc2c(C)cc3nncn3c2c1,0,0,1,4.2*,-1
CC1=CC(=O)Nc2ccccc2S1,11*,1,5.7*,3,1.1*
Cn1c(=O)c2cc(NC(=O)NCc3ccccc3)ccc2n1C/C=C/c1ccccc1,11*,1,1,.,-1
O=C(N/N=C/c1c[nH]c2ccccc12)c1ccncc1,3,0,5,2,0
Cn1c(/C(C#N)=C(\O)c2cc(Cl)sc2Cl)nc2ccccc21,2,3,3,1,-1
Cc1sc2ncnc(N/N=C/c3cccc(O)c3)c2c1C,8,2,5.6*,3,0
COc1ccc(-n2c(SCC(=O)Nc3ccccc3-c3ccccc3)nnc2-c2ccco2)cc1,-2,-1,-4,.,-2
COC(=O)C[C@@H]1CC[C@H]2[C@@H](COc3ccc(NC(=O)Nc4ccc(C)cc4)cc3C(=O)N2C)O1,1,-1,-2,.,-1
CCOC(=O)CCCNC(=O)O[C@@H]1CC[C@@]23CCCN2C(=O)CCC[C@H]3C1,0,.,-1,.,0
